This is part of a sample that, as a whole, favours compounds with a hit. Of some 79,000 tested, about 15% had one in any assay. Values without a mark were called inactive. The source made the active and inactive calls. No stated cut-off is given here; in the data, active means growth inhibition above about 70%; inactive means the rest.
Legend:
[1] = NCI Yeast Anticancer Drug Screen. Data for the rad50 strain (AID 155);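 further: 0% = growth of vehicle-only cultures of the same strain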; conditions: S. cerevisiae rad50 strain growth inhibition; at 50.0 µM; hits give high values
Method in brief: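 Relative growth inhibition (compound vs vehicle) was measured in yeast with a defined repair-gene alteration.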

[2] = NCI Yeast Anticancer Drug Screen. Data for the mec2-1 strain (AID 157); conditions: S. cerevisiae mec2-1 strain, at 50.0 µM, hits give high values
Method in brief: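 Compounds were applied to mec2-1 yeast cells. Their growth was then compared with that of vehicle-treated cultures to give growth inhibition.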

[3] = NCI Yeast Anticancer Drug Screen. Data for the sgs1 mgt1 strain (AID 161);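 further: 0% = growth of cultures given vehicle only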; conditions: S. cerevisiae sgs1 mgt1 strain, at 50.0 µM, hits give high values
Method in brief: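 Percent growth inhibition was derived by comparing compound-exposed mutant yeast with vehicle-exposed cultures. The strain carries alterations in DNA damage repair.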

[4] = NCI Yeast Anticancer Drug Screen. Data for the cln2 rad14 strain (AID 165);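 further: 0% = growth equal to vehicle treated cultures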; conditions: S. cerevisiae cln2 rad14 strain, at 50.0 µM, hits give high values
Method in brief: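 Strain: cln2 rad14 yeast, altered in cell cycle control and DNA damage repair. Read-out: growth inhibition vs vehicle.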

[5] = NCI Yeast Anticancer Drug Screen. Data for the bub3 strain (AID 167); conditions: S. cerevisiae bub3 mutant strain, at 50.0 µM, hits give high values
Method in brief: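 Screening used yeast with an engineered genetic alteration affecting cell cycle control. Compound-exposed cultures were compared with vehicle cultures, and reduced growth was taken as inhibition.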

[6] = NCI Yeast Anticancer Drug Screen. Data for the mlh1 rad18 strain (AID 175); conditions: S. cerevisiae mlh1 rad18 strain growth inhibition; at 50.0 µM; hits give high values
Method in brief: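 A repair-deficient yeast strain is exposed to test compound, and growth is scored relative to vehicle-treated controls.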

Structure (SMILES) | growth inhibition [1] | growth inhibition [2] | growth inhibition [3] | growth inhibition [4] | growth inhibition [5] | growth inhibition [6]
CC1(C)N=C(C(N)=O)c2[nH]cnc2N1 | -2.55% | 4.35% | 12.8% | 13.3% | 11.3% | -51.2%
CCN(CC)c1ccc(/C=N\N(C)C)cc1 | 0.2% | -13.2% | -4.8% | -48.1% | -1.65% | -6.55%
Nc1ccc(S(=O)(=O)NC(=O)NCc2ccccc2)cc1 | 0.7% | -5% | 3.5% | -33% | -10.6% | -9.55%
CC(C)=CCN(N=O)c1ncnc2nc[nH]c12 | -10.1% | 31.1% | -24.8% | -2.5% | 18.9% | 9.85%
CCSc1nc(C)cc(=O)[nH]1 | 28% | -1.35% | 9.6% | 6.15% | 13.2% | 27.9%
S=c1sc2c(Cl)nc(Cl)nc2n1-c1ccccc1 | -17.2% | -4.95% | -13.6% | -1% | 9.65% | -11.2%
CCCCCC(=O)Oc1c(C(C)CC)cc([N+](=O)[O-])cc1[N+](=O)[O-] (configuration not stated) | 97.5% (active) | 97% (active) | 98.5% (active) | 97.7% (active) | 97.3% (active) | 98.2% (active)
CCC(CC)CCC(=O)CC(C)C | 23.9% | -3.5% | -15.6% | 5.5% | -19% | 7.1%
CC(=O)Oc1ccc(C2(OC(C)=O)c3ccccc3C(=O)c3ccccc32)cc1 | 11.5% | 9.9% | 34.4% | 34.1% | -8.5% | 31.8%
CCC(=O)Nc1ncnc2ncn(C(=O)CC)c12 | -8.7% | -48.2% | -32.9% | -23.6% | -45.1% | 9.65%
C=C1C(=O)[C@@]23CC[C@@H]4[C@@]5(C)CCC[C@@]4(OC5=O)C2(C)CC[C@]1(OC)C3 (some centres not stated) | 87.2% (active) | 92.5% (active) | 88.3% (active) | 88.5% (active) | 88.4% (active) | 90.7% (active)
Cc1ccc(S(=O)(=O)Nc2ccccc2C(=O)c2ccc(C)c(C)c2)cc1 | 4.1% | -7.15% | -9.9% | -41% | -40.9% | 23.9%
CC(C)NC1(C(N)=O)CCN(Cc2ccccc2)CC1 | 7.85% | -17.2% | 8.1% | -3.15% | -51.9% | 18.1%
CCCCCCCC/C(C=O)=C\c1ccc(C)cc1 | 53% | 33.8% | 55% | 51.7% | 66% | 62.6%
O=c1[nH]c(=O)c2nc[nH]c(=O)c2[nH]1 | -8.55% | -8.45% | -4.2% | -3.55% | -11.6% | -13.2%
CCCCCCCCCCCCCCCC(=O)OCC(O)CO (configuration not stated) | -28.4% | -0.35% | -6.25% | -167% | -11% | 1.1%
CCCCNC(=S)N(CCCC)CCCC | 21.8% | 18.2% | 10.3% | -16.2% | 30.9% | 13.1%
O=C(CCN1CCCCC1)c1cc(Cl)ccc1Cl | 88.4% (active) | 68.4% | 93.1% (active) | 62.5% | 91% (active) | 80.2% (active)
COCCn1nc(-c2ccc(Cl)cc2)c(-c2ccc(Cl)cc2)c(C(C)=O)c1=O | 12.2% | -5.15% | 0.9% | 9.05% | -1.7% | -7.85%
O=[N+]([O-])c1cccc(C2CC(c3ccccc3)=NN2c2ccccc2)c1 (configuration not stated) | 2.9% | -2.05% | 0.25% | -9.4% | 10.4% | -7.3%
N#Cc1c(N)[n+]([O-])c2c([n+]1[O-])CCCC2 | 11.4% | 3.35% | 7% | -43.2% | -14.8% | -3.35%

Structure (SMILES) | growth inhibition [1] | growth inhibition [2] | growth inhibition [3] | growth inhibition [4] | growth inhibition [5] | growth inhibition [6]
O=C(CNc1ccccc1[N+](=O)[O-])Nn1cnc2ccc(S(=O)(=O)Nc3ccccc3[N+](=O)[O-])cc2c1=O | 25.8% | -1.25% | 39.8% | 15.1% | 21.2% | 28.5%
Cc1ccc(S(=O)(=O)n2cncc2CO)cc1 | -33.7% | -26.8% | -15.1% | 7.55% | 4.05% | -10.7%
O=C(/C=C\c1ccccc1)OC(c1ccccc1)c1ccc(Br)cc1 (configuration not stated) | 17.9% | 6.25% | 14.1% | -3.95% | -3.4% | 8%
CC(C)(C)C(=O)Nc1ccccc1 | 37.7% | 17% | 0.2% | 1.55% | -12.4% | 23%
O=C(CCl)Nc1cc2ccccc2c2ccccc12 | 0.65% | -23.6% | -10.9% | 1.6% | 9.6% | 8.6%
CC1=CC(=N/S(=O)(=O)c2ccccc2)/C2CC(C)=C(C)CC2/C1=N\S(=O)(=O)c1ccccc1 (configuration not stated) | 82.6% (active) | 78.6% (active) | 93% (active) | 56.6% | 81.2% (active) | 85.3% (active)
CCOc1nc(=O)n(CC(=O)c2ccc(Cl)s2)cc1F | 4.55% | 17.4% | -0.8% | -7.8% | 21.6% | 19.6%
C[N+](C)(C)C1(Cc2ccccc2)c2ccccc2-c2ccc(Cl)cc21 (configuration not stated) | 29.1% | 4.85% | 21.2% | -15.8% | -6.8% | 5.9%
COC(=O)Nc1ccc(C)cc1[N+](=O)[O-] | 5.5% | -8.75% | -13.4% | -50.4% | 6.4% | -0.6%
COCC1(c2ccccc2)C(=O)N(C)C(=O)N1C (configuration not stated) | -7.6% | 2.5% | -6.25% | -6.3% | -9.85% | 5.25%
O=[N+]([O-])c1ccc(S(=O)(=O)N/N=C/c2cccc3ccccc23)cc1 | 6.6% | -1.25% | 17.1% | -15.8% | -0.3% | 19.8%
CCc1ccccc1O | 6.1% | -7.6% | 3.3% | -25% | -11.7% | 1.4%
CC(/C=C/C=C(\C)C(=O)O)=C\C=C\C=C(C)\C=C\C=C(/C)C(=O)O | -0.8% | -21% | 3.7% | 6.6% | -9.05% | 17.9%
C=C(Cl)CSC(C)(C)C | -9.4% | 5.8% | -6.7% | -19.6% | -18.2% | -8.5%
COc1ccc([N+](=O)[O-])cc1NC(=O)c1ccc(Cl)cc1 | 12% | 29.7% | 35.6% | 16.9% | 28% | 34.8%
O=C(Cc1ccccc1)c1ccc(OCC(O)CN2CCN(c3ccccc3)CC2)cc1 (configuration not stated) | 97.7% (active) | 98.1% (active) | 99.3% (active) | 93.4% (active) | 84.1% (active) | 96.3% (active)
C=CC1C(=O)N(C)[C@H](C(C)(C)C)N1C(=O)c1ccccc1 (some centres not stated) | 1.5% | 11.9% | 9.1% | -18.9% | 2% | 10%
CC(C)/C=N/N=C/C(C)C | -15.8% | 9.7% | -16.6% | 15.3% | -13.6% | -12.8%
CN(C)CCOC(=O)Nc1ccccc1C(F)(F)F | 16.1% | -8.1% | 17.1% | 21.8% | 19.8% | 12.2%
CC1=CC(=O)C2=C(C)CCC3C(C)C(=O)OC3C12 (configuration not stated) | -4.2% | -9.85% | -6.75% | 10.8% | -3.55% | -60.7%
CCCCCCc1c(N)nc(N)[nH]c1=O | 4.3% | 9.35% | -11.2% | -36.8% | -12.9% | -14.2%
